Bioassay records: PubChem, National Center for Advancing Translational Sciences (NCATS)
Hsp90 Hop PPI: changes Hsp90-Hop TPR2A binding signal, up or down; AlphaScreen TPR2A-His6 binding biotin-Hsp90 C-terminal peptide; Potency, µM (highest dose often 57 µM); 71,000 compounds, 0.44% hits; AID 595; active means well fitted curve in either direction with a large enough effect; inconclusive means small, poorly fitted or top-dose-only effect, or another doubt
IkB sig inh: suppresses IkB signaling in ABC-DLBCL reporter cells; AID 445; ABC-DLBCL IkBa-CBG/CBR dual luciferase ratio, 4 h; response scale: scaled: untreated 0%, proteasome inhibitor 100%; 110,000 compounds, 0.04% hits; Potency, µM (doses to about 57.1 µM); active means well fitted curve in the direction sought with a large enough effect in the signal ratio, not every such curve was filed as active; inconclusive means small, poorly fitted or top-dose-only effect, or a change in a side signal; the % refers to the signal ratio;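 further: the direction sought is a rising ratio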
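In this assay, an IκBα–CBG68 fusion accumulates when IKK-driven degradation is blocked; native CBR normalizes for cell number. OCI-Ly3 cells were treated 4 h with compound and doxycycline, then green and red light read after Chroma-Glo addition.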
IMPase inh: cell-permeable inhibitors of inositol monophosphatase (IMPase) | P97697 | CHO-M1 cells, IP1 accumulation, HTRF TR-FRET ratio | inhibition (IP1 accumulation), % at 46.1 µM | 120,000 tested, under 10 active | AID 901; active means well fitted curve in the direction sought with a large enough effect in the signal ratio, not every such curve was filed as active; inconclusive means small, poorly fitted or top-dose-only effect, or a change in a side signal; inactive means no such curve, though single readings can be large or run the other way; the % refers to the signal ratio;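 further: cells stimulated with carbachol in lithium chloride buffer; higher means more IMPase inhibition seen as more IP1 and lower FRET ratio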
Target sequence (P97697 whole entry, looked up): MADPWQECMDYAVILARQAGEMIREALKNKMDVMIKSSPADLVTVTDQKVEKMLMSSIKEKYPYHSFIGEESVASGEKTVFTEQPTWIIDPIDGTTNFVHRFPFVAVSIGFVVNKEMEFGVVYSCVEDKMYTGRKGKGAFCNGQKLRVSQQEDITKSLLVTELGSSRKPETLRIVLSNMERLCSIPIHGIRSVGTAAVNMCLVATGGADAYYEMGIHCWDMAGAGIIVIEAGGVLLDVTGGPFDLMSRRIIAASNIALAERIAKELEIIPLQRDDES
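CHO-M1 cells (CHO stably expressing M1 receptor), compound up to 46 uM final, stimulated with carbachol (50 uM as added) in buffer with 50mM LiCl, pH 7.4, 30 min at 37C. Cytosolic IP1 read by TR-FRET; AC50 from Hill fits.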
p53ts 32C kill: cytotoxicity in p53ts cells at permissive temperature. Potency, µM (series often up to 46.1 µM), actives largely listed as cytotoxic. H1299-p53A138V at 32C, ATP luminescence viability, 24 h. 130,000 compounds, 0.93% hits; further: nearly all actives have a fitted effect of over 55% in size
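Viability by ATPlite luminescence after 24 h compound treatment (up to 46 uM) at the permissive 32C. Cells are H1299 carrying p53 A138V. Scale runs from DMSO basal to 100 uM tamoxifen as full kill; AC50 from Hill fits.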
FLuc inh: inhibitors of firefly luciferase. purified firefly luciferase, luminescence, 8 min. Potency, µM (doses to about 57.1 µM), usual class: inhibitors. 72,000 compounds, 2.2% hits. P08659; further: nearly all actives have a fitted effect of over 40% in size
Target sequence (P08659 whole entry, looked up): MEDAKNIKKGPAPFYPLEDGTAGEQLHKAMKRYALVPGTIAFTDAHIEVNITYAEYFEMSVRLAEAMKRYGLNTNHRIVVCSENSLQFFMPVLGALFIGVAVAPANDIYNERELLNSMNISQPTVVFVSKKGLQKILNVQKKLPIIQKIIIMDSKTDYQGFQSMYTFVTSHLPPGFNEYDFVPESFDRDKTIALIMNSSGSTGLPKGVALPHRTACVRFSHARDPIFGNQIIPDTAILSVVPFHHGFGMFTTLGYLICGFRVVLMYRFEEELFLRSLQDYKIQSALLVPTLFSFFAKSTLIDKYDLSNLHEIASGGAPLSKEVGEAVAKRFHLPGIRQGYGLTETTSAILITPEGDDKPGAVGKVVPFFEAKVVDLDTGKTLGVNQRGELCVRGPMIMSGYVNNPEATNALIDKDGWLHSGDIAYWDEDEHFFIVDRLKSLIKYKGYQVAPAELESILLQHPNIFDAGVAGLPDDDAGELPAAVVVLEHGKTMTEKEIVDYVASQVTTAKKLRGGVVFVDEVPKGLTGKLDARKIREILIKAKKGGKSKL
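Substrate buffer containing 10 uM ATP (pH 7.2 imidazole, Mg2+, KCl, detergent, BSA) is dispensed, compound pinned in, then luciferase/luciferin detector mix added. After 8 min at ambient temperature, light output is measured.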
p53ts 39C kill: kills p53ts cells at the nonpermissive temperature; H1299-p53A138V viability at 39C, ATP luminescence, 24 h; Potency, µM (titrated, usually from 46.1 µM), hits mostly cytotoxic; 130,000 compounds, 1.5% hits; further: nearly all actives have a fitted effect of over 55% in size
Hits are given with their value; - = inactive; ? = inconclusive; . = no result shown; [ ] = another dose, or the depositor's remark. Many of the other results were omitted from the sample, so hits are more common in it than they were. Unless noted, the call rests on the fitted dose curve; in most records, active means well fitted curve in the direction sought with a large enough effect; inconclusive means small, poorly fitted or top-dose-only effect, or another doubt; inactive means no such curve, though single readings can be large; an effect the other way counts as inactive or inconclusive.

SMILES | Hsp90 Hop PPI | IkB sig inh | IMPase inh | p53ts 32C kill | FLuc inh | p53ts 39C kill
CC(C)c1ccc(NC(=O)c2cccnc2)cc1 | -[11 µM] | - | - | ? | 16µM | -
O=C(NCc1cccs1)c1ccc(CSc2nc3cccnc3n2Cc2ccccc2)cc1 | . | . | . | - | . | .
CCN(CC)c1ccc2cc(-c3nc4ccccc4[nH]3)c(=O)oc2c1 | ? | - | - | 0.32µM | 0.04µM | 0.4µM
NC(=O)c1c(NC(=O)c2cc3ccccc3o2)sc2c1CCC2 | - | ? | - | ? | 3.2µM | ?
COc1ccc(-c2cc(C(=O)Nc3c(C)nn(Cc4ccc(Cl)cc4)c3C)no2)cc1 | - | - | - | - | - | -
Cc1nn(-c2ccccc2)c(Cl)c1C(=O)N1CCN(c2ncnc3c2cnn3-c2ccccc2)CC1 | - | ? | - | 10µM | - | ?
COc1cc(-c2nnn(CC(=O)Nc3ccc(OC(F)(F)F)cc3)n2)cc(OC)c1OC | . | - | . | - | . | -
COc1ccc(CCNC(=O)c2cc(-c3ccc(C)c(C)c3)nc3ccccc23)cc1OC | . | ? | . | - | . | ?
COc1ccc(C)cc1NC(=O)c1c2c(nc3ccccc13)C(=O)N(C1CCCCC1)C2 | . | ? | . | - | . | 10µM
COc1cc(C(=O)Nc2ccc3c(c2)OCCO3)ccc1OC(F)F | - | ? | - | 16µM | 16µM | 13µM
Clc1ccc(-c2nc(-c3ccccn3)no2)cc1Cl | -[11 µM] | ? | - | 5.01µM | 3.16µM | 7.94µM
CN(c1ccccc1)S(=O)(=O)c1nnc(NC(=O)C2CCCCC2)s1 | . | - | . | 7.9µM | . | 16µM
CSc1ccc(C2c3[nH]c4ccccc4c3CCN2C(=O)CCC2CCCC2)cc1 (stereo not given) | . | - | . | - | . | -
COc1ccc(-c2cc(O)cc(O)c2)cc1 | - | - | - | ? | 15.8µM | ?
COc1ccc(C(O)C(CN2CCOCC2)c2ccccc2)cc1F (stereo not given) | - | - | - | - | - | -
Cn1nnnc1SCCCNCc1cc(Br)ccc1OCc1ccccc1F | . | - | . | - | . | -
FC(F)(F)c1cccc(Nc2c3c(nc4ccc(Cl)cc24)CCC3)c1 | . | ? | . | 11.2µM | . | 12.6µM
OCCN1CCN(Cc2cc(Cl)c3cccnc3c2O)CC1 | . | . | - | . | . | .
Cc1ccc(Nc2nc(C3CC3)cs2)cc1 | - | - | - | ? | 7.9µM | ?
O=C(Nc1cccnc1)c1cn(-c2ccccc2)nc1-c1cccs1 | - | ? | - | - | 10µM | ?
COCCNc1ncnc2c1cnn2-c1ccc(Cl)cc1 | . | . | . | . | 10µM | .
O=C(O)c1nnsc1-c1ccc(-c2snnc2C(=O)O)cc1 | -[11 µM] | -[11.4 µM] | . | -[9.22 µM] | -[11.4 µM] | -[9.22 µM]
COCCn1c(C)cc(O)c(C(c2ccccc2OC)N2CCN(c3ccccc3)CC2)c1=O (stereo not given) | . | - | . | - | . | -
CCOc1ccccc1CNC(=O)c1cnc2sc(N(CC)CC)nn2c1=O | . | ? | . | - | . | -
COc1ccc(Cc2nnc(N/N=C/c3ccc(O)cc3)[nH]c2=O)cc1OC | . | . | - | . | . | 2.8µM
SMILES | Hsp90 Hop PPI | IkB sig inh | IMPase inh | p53ts 32C kill | FLuc inh | p53ts 39C kill
COc1ccc(CCNC(=O)c2ccc3c(c2)CCN3S(=O)(=O)c2ccc(C)cc2)cc1OC | . | - | . | - | . | -
COc1ccccc1NC(=O)CSc1nnc(-c2ccccn2)n1Cc1ccco1 | - | - | - | - | - | -
Cc1ccc(NC(=O)c2c(O)c3ccccc3n(C)c2=O)nc1 | - | - | - | - | - | -
COc1ccc(-c2cc(C(=O)N3CCN(c4ccccc4)CC3)c3ccccc3n2)cc1OC | . | . | - | . | . | .
CN1CCN(c2ccc(NC(=O)c3ccc4c(c3)OCO4)cc2)CC1 | - | - | - | ? | 25µM | ?
O=C(CCCn1ccc2cc(S(=O)(=O)N3CCCC3)ccc21)NCc1ccc(Cl)cc1 | . | ? | . | - | . | -
COc1ccccc1-c1nc(-c2ccc(C)nc2OC)no1 | - | - | - | ? | ? | ?
C=CCn1c(-c2ccc(OC)cc2)nc2ccccc21 | - | - | - | 15.8µM | 25.1µM | ?
Cc1ccc(CSc2nc3cccnc3n2Cc2ccc(C(=O)NC3CCCCC3)cc2)cc1 | . | . | . | 11µM | . | .
Cc1ccc2[nH]c(-c3ccccc3)cc(=O)c2c1 | -[11 µM] | - | - | 6.31µM | 5.01µM | 5.01µM
O=C(COC(=O)c1cccc(NC(=O)c2ccc(Br)cc2)c1)c1ccc(Cl)cc1 | . | ? | - | - | . | ?
O=C(Nc1nnc(SCC(=O)N2CCCc3ccccc32)s1)c1ccccc1 | . | . | - | . | . | 8.9µM
COc1ccc(-c2noc(CSc3nnc(-c4ccc(Cl)cc4)n3C)n2)cc1OC | . | ? | . | - | . | -
Oc1ccccc1-c1nnc(COc2ccc(Cl)cc2Cl)o1 | - | ? | - | - | 13µM | -
Cc1ccc2nc(N3CCN(C)CC3)c(C#N)cc2c1 | - | - | - | - | - | -
CCN(CC)c1cc(C)c2cc(NC(=O)/C=C/c3cc(OC)c(OC)c(OC)c3)ccc2n1 | . | - | . | ? | . | ?
COc1cccc(-c2cc(C(=O)N/N=C/c3ccccc3O)[nH]n2)c1 | . | . | . | ? | . | 10µM
Oc1ccc(COCc2ccccc2)c2cccnc12 | 25.1µM | ? | - | - | - | ?
COc1ccccc1/C=C/c1nc(C#N)c(NCc2ccccc2)o1 | . | - | . | - | . | -
OC[C@H]1O[C@@H](n2cnc3c(NCc4ccccc4)ncnc32)[C@H](O)[C@@H]1O | . | . | - | 6.3µM | . | 10µM
COc1ccc(Br)cc1CNC(=O)C1CCCN(S(C)(=O)=O)C1 (stereo not given) | - | ? | - | ? | 10µM | -
Cc1ccc(S(=O)(=O)Nc2ccc3c(c2)c(C(=O)OC(C)C)c(C)n3S(=O)(=O)c2ccc(C)cc2)cc1 | . | - | - | - | . | -
O=C(Nc1cccc2ccccc12)c1cn(-c2ccccc2)nc1-c1cccs1 | . | . | - | . | . | .
CN(C)c1ccc(C2CC(c3c(O)n(C4CCCCC4)c(=O)[nH]c3=O)=Nc3ccccc3S2)cc1 (stereo not given) | . | - | . | - | . | -
COCc1cc(CN2CCCC2)c(O)c2ncccc12 | 3.16µM | - | - | - | - | ?
SMILES | Hsp90 Hop PPI | IkB sig inh | IMPase inh | p53ts 32C kill | FLuc inh | p53ts 39C kill
CCOc1ccc(CCNC(=O)CN2C(=O)COc3ccc(S(=O)(=O)N4CCC(C)CC4)cc32)cc1 | . | - | . | - | . | -
COc1cccc(CNC(=O)c2cc3c(=O)n(C)c4ccccc4c3n2C)c1 | . | ? | . | - | . | 10µM
COc1ccccc1Cn1cc(C(=O)c2ccc(Cl)cc2)c(=O)c2ccccc21 | . | ? | . | ? | . | 13µM
CC(=O)Nc1cccc(NC(=O)Nc2ccc(C(C)=O)cc2)c1 | - | - | - | ? | 12.6µM | ?
CCC(=O)Nc1cccc(-c2cn3ccccc3n2)c1 | . | . | - | . | . | -
CC[C@@H](C)[C@H]1O[C@]2(CC[C@@H]1C)C[C@@H]1C[C@H](C/C=C(/C)[C@H](O[C@@H]3C[C@H](OC)[C@H](O[C@@H]4C[C@H](OC)[C@@H](O)[C@H](C)O4)[C@H](C)O3)[C@@H](C)/C=C\C=C3CO[C@@H]4[C@H](O)C(C)=C[C@@H](C(=O)O1)[C@]34O)O2 (tested in a mixture with another compound) | - | ? | - | 12.6µM | - | 12.6µM
Clc1ccc(Nc2ncnc3c2cnn3-c2ccccc2)cc1 | - | ? | - | ? | ? | ?
COc1ccc(C2CC(c3c(O)cc(C)oc3=O)=NCCS2)c(OC)c1 (stereo not given) | -[11 µM] | - | - | 4µM | - | 2.5µM
O=C(O)[C@@H]1[C@H](C(=O)O)[C@H]2C(=O)C=C[C@H]1N2Cc1ccccc1 | -[11 µM] | 4µM | . | -[9.22 µM] | -[11.4 µM] | -[9.22 µM]
COCCCn1c(SCC(=O)OC2CCCCC2)nnc1-c1ccco1 | - | - | - | ? | 25.1µM | -
CC(C)c1ccc2oc(-c3ccc(NC(=O)c4cccc(Br)c4)cc3)nc2c1 | . | ? | - | - | . | -
COc1cccc(C(=O)Nc2ccccc2C(=O)OCc2cc(=O)n3c(C)csc3n2)c1 | . | - | . | - | . | -
Cc1ccc(-c2noc(-c3ccc(NC4CCCC4)c([N+](=O)[O-])c3)n2)cc1 | . | - | . | - | . | -
